Screens deposited in PubChem BioAssay by several laboratories.
The list is not random: actives were taken first. Their share in the collection is about 2.2%.
KLF5 inh = inhibitors of KLF5 expression; DLD-1 KLF5 promoter-luciferase reporter, luminescence; inhibition, % at 5 µM; 0.23% of 290,000 active; AID 1700;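 active means inhibition above a per-plate limit of that plate's mean compound inhibition plus 3 SD, cut at about 60% in these data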;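 further: higher means less KLF5 promoter-driven luciferase light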
IEC-6 cytotox = kills IEC-6 intestinal cells in KLF5 counter-screen; 0.78% of 290,000 active; IEC-6 cytotoxicity, luminescence viability; inhibition, % at 5 µM; in the data active means inhibition above about 22%
Ba/F3 V617F tox = lowers viability of Ba/F3 cells expressing EpoR and JAK2V617F; ATP luminescence; inhibition, % at 5.6 µM; 1.1% of 220,000 active;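 active means inhibition above the campaign mean plus 3 SD over all tested compounds, cut at about 24% in these data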;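 further: cytokine-independent growth of Ba/F3 cells driven by EpoR plus mutant JAK2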
aSyn UTR inh = MLPCN primary screen, SNCA 5' untranslated region. alpha-synuclein 5'UTR reporter, inhibitor activity. inhibition, % (tested at 7.5 µM). 0.82% of 300,000 active; in the data active means inhibition above about 60%;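 further: H4 neuroglioblastoma cells stably carrying SNCA 5'UTR luciferase fusion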
BaF3 tox = reduces parental Ba/F3 cell viability, JAK2V617F counter-screen; CellTiter-Glo ATP luminescence; inhibition, % at 5.6 µM; 1.1% of 220,000 active; AID 1486;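 active means inhibition above a per-campaign cutoff, the mean inhibition of all tested compounds plus 3 SD, cut at about 27% in these data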
APP transl inh = APP translation inhibition; SH-SY5Y APP 5'UTR-luciferase reporter, luminescence; inhibition, % at 2 µM; 0.82% of 190,000 active;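 active means inhibition above a set limit, derived from the sample mean plus 3 SD, cut at about 45% in these data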
A number is an active result; n = inactive; x = not tested or not shown.

SMILES	KLF5 inh	IEC-6 cytotox	Ba/F3 V617F tox	aSyn UTR inh	BaF3 tox	APP transl inh
CC(=O)Nc1ccccc1NC(=O)C(F)(F)F	n	n	n	n	n	n
C1=C2C[N+]3(CCCC3)CC2Cc2ccc3ccccc3c21 (centres undefined)	n	n	64	n	55	n
Clc1ccc2noc(-c3ccccc3)c2c1	n	n	n	n	n	47
COc1cccc(C(=O)Cn2c(=N)n(C)c3ccccc32)c1	n	n	n	86.4	n	n
CC1=C(C(=O)Nc2ccccc2C(=O)NC2CCC(C)CC2)SCCO1 (centres undefined)	n	n	x	n	x	x
Cc1ccc(C#N)c(SCc2nnc(-c3ccc(Cl)cc3)o2)n1	n	n	n	90	n	n
O=C(Nc1ccccc1)c1cccc(N2C(=O)C3C4C=CC(C5CC45)C3C2=O)c1 (centres undefined)	n	n	x	n	x	x
O=C(CCCN1C(=O)/C(=C/c2ccccc2Cl)SC1=S)NNC(=O)c1ccccc1	n	n	n	62	n	n
COc1ccc(C(=O)Nc2ccc(Cn3ccnc3)cc2)cc1OC	n	n	x	n	x	x
O=C(Nc1nnc(SCc2ccc(F)cc2)s1)c1ccccn1	n	78	n	63	n	n
CC(=O)c1c(C)nn(CC(=O)NC2CCCN(Cc3ccc(CC(C)C)cc3)C2)c1C (centres undefined)	n	n	x	n	x	x
Cc1cc(C(=O)N/N=C/c2cc(Br)ccc2OC(=O)c2ccc(Br)cc2)n[nH]1	n	n	n	84.0	n	n
C=C1C(=O)[C@@]23[C@H](O)C[C@@H]4C(C)(C)CC[C@H](O)[C@]4(C)[C@@H]2C[C@H](O)[C@@H]1[C@H]3O	n	n	62	n	73	n
COc1ccc(N/N=C(\C=N\O)C(=O)c2ccc(OC)cc2)cc1	n	n	n	n	n	87.7
COc1ccc(NC(=O)c2sccc2C)cn1	n	n	n	n	n	n
NNc1nc2sc3c(c2c(=O)n1Cc1ccccc1)CCC3	n	n	47.3	n	33.7	x
COc1ccc(C(=O)C(CN2CCOCC2)c2ccccc2)cc1 (centres undefined)	n	n	90.1	n	41.8	89.7
O=C(O)CCC(=O)NNc1ncnc2ccccc12	n	n	n	n	n	n
N=c1n(CCN2CCCC2)c2ccccc2n1CC(O)c1ccc(Cl)c(Cl)c1 (centres undefined)	n	101.4	102.1	n	104.3	n
CC(=O)Nc1ccc(S(=O)(=O)N2c3ccccc3C(C)=CC2(C)C)cc1	93	88	64	121	64	89
C/C(=C1/SC(N2CCCC2)=NC1=O)c1ccc(Br)cc1	n	n	34	n	28	n
O=C(COC(=O)/C=C/c1ccccc1)Nc1cc(C(F)(F)F)ccc1N1CCOCC1	n	n	n	n	n	n
COc1cc(C(=O)Oc2ccccc2/C=N/NC(=O)c2ccc(C)c(Cl)c2)cc(OC)c1OC	n	n	n	84	n	50
CCOC(=O)c1ccc(N2CN(CC)CNC2=S)cc1	n	n	n	64	n	n
CC(C)(C)C(=O)Nc1ccc(N=Nc2ccccc2)cc1	n	n	n	79	n	n
SMILES	KLF5 inh	IEC-6 cytotox	Ba/F3 V617F tox	aSyn UTR inh	BaF3 tox	APP transl inh
O=C(c1ccc2c(c1)OCO2)N1CCCc2ccccc21	n	n	n	n	n	n
COc1ccccc1C(CCNCc1ccccc1)c1ccc(OC(C)C)cc1 (centres undefined)	n	n	x	n	x	x
COc1cccc(-c2cn3nc4c(nc3n2)CCCC4)c1	n	n	n	103.7	n	n
Oc1ccc(/C=N/N=C(c2ccccc2)c2ccccc2)c(O)c1O	n	n	n	x	n	49
COc1ccccc1-c1nnc(NC(=O)c2ccc(S(=O)(=O)N(C)CC3CCCO3)cc2)o1 (centres undefined)	n	n	x	n	x	x
OC(COc1ccccc1)CN1CCN(CC(O)COc2ccccc2)CC1 (centres undefined)	n	n	n	n	n	n
C=CCN1C(=Nc2cccnc2)SCC1(O)c1ccc(C)cc1 (centres undefined)	n	n	n	n	33	n
Cc1ccnc(NC(=O)CCC(=O)c2cccs2)c1	x	x	x	84.0	x	x
NNC(=S)Nc1c(Br)cc(F)cc1Br	n	n	n	n	n	x
COc1ccccc1-c1ccc2nnc(SC)n2n1	n	n	x	n	x	x
CC(C)(C)C1C/C(=C/c2ccccn2)C(=O)/C(=C/c2ccccn2)C1 (centres undefined)	n	n	n	103	n	95
CCOc1ccccc1C(=O)NC1CCNCC1	n	n	x	n	x	x
Cc1csc(=O)n1CC(=O)OCC(=O)Nc1ccc(Cl)cc1F	x	x	x	n	x	x
CCOC(=O)N1CCN(C(=O)CN(c2ccc(Oc3ccccc3)cc2)S(C)(=O)=O)CC1	n	n	n	n	34	n
COc1cc(C(=O)NC(=S)N(CCc2ccccc2)CCc2ccccc2)cc(OC)c1OC	n	n	n	69	n	n
Cc1ccc(NC(=O)CSCC(=O)NNC(=O)c2ccoc2C)cc1	x	x	x	n	x	x
CC(=O)OC(C(=O)NCCN1CCOCC1)c1c(F)cccc1F (centres undefined)	n	n	n	n	n	n
CCn1c(/C=C/N(C)c2ccccc2)[n+](CC)c2ccc(Cl)cc21	n	n	87	n	65	n
Cc1ccccc1N1C(N)=NC(N)=NC1(C)C	n	n	56	n	57	n
O=C(c1cc(-c2ccccc2)nc2ccccc12)N1CCc2ccccc2C1	n	n	n	n	n	n
Cc1ccc(-c2nc3cnccn3c2Nc2ccccc2)o1	x	x	x	n	x	n
CC(C)=C1SC(N2CCCCC2)=NC1=O	n	n	n	n	n	n
COc1ccc(OC)c2c1cc(C(=O)N[C@@H](Cc1ccccc1)C(=O)O)n2C	n	n	x	n	x	x
CCOc1ccccc1N(CC(=O)NC1CCCCC1)S(=O)(=O)c1ccccc1	n	n	x	n	x	x
Cc1ccc(NC(=O)c2cc(C)n(-c3ccccc3)c2C)cc1	n	n	n	106	n	n
SMILES	KLF5 inh	IEC-6 cytotox	Ba/F3 V617F tox	aSyn UTR inh	BaF3 tox	APP transl inh
CCCNC(=O)c1ccc(-c2nc3ccccc3s2)s1	n	n	n	79.2	n	n
Cc1ccn2c(CNCC3COCCO3)c(C(=O)N3CCCCCC3)nc2c1 (centres undefined)	n	n	x	n	x	x
CCN1CCN(Cc2ccc(NC(=O)c3cc(NC(=O)c4cncc(-c5cccs5)c4)cc(OC)c3)cc2C(F)(F)F)CC1	n	n	x	109	x	x
COC(=O)c1cc(S(=O)(=O)N2CCN(c3cccc(C)c3C)CC2)c[nH]1	n	n	x	n	x	x
Clc1ccc(/C=C/c2nc3ccccc3[nH]2)c(Cl)c1	n	n	n	68.2	n	n
CN(C)S(=O)(=O)c1ccc(C(=O)OCCCN=C2NS(=O)(=O)c3ccccc32)cc1	n	n	n	n	n	45.1
COc1ccc2nc(N(Cc3ccccc3)C(=O)CCNC(C)=O)sc2c1	n	n	x	n	x	x
